Source: PubChem BioAssay (NCI)
About 83,000 compounds went through this panel and 20% of them were active in at least one assay; those are over-represented in the sample as a whole.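 The endpoint reported here, percent growth, reads 100 for growth as untreated, 0 for no net growth and -100 for all cells dead.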 Unmarked numbers belong to inactive results. Active and inactive are the calls of the source. The calls were made as follows: active = growth percent below 10; inactive = the rest.

system: HL-60(TB) leukemia; assay: NCI-60 one-dose screen, 48 h (100 = growth as untreated, 0 = no growth, -100 = all killed); details: 10 µM unless noted

| SMILES | growth |
| --- | --- |
| CCN(CC)CCNCC(O)Cc1ccc(OC)cc1 (stereo not given) | 59.1% |
| COc1ccc(N2CCN(S(=O)(=O)c3oc(-c4ccccc4)nc3C#N)CC2)cc1 | 50.5% |
| Cn1cc(-c2csc(-c3cn(CCOC(N)=O)c4ccccc34)n2)c2cccnc21 | 86.9% |
| S=c1nn[nH]c2ccccc12 | 105% |
| CC1/C=C/C=C/C=C/C=C/C=C/C=C/C=C/C(O[C@@H]2O[C@H](C)[C@H](O)[C@@H](O)[C@@H]2N)CC(O)C(C(=O)O)C(O)CC(=O)CC(O)CC(O)CC(O)CC(=O)CCCC(=O)CC(=O)OC1C(C)CC(C)C(O)CC(=O)c1ccc(N)cc1 (stereo not given in full) | -60.3% (active) |
| O=C(CSc1nc2ccccc2[nH]1)Nc1ccc(-c2nc3ccccc3s2)c(Cl)c1 | 62% |
| Cc1ccc(NC(=S)N/C=C(\c2ccccc2)S(=O)Cc2ccccc2)c(C)c1 (stereo not given) | 96.8% |
| Nc1nc(-c2cc3c(cc2Cl)NC(=O)/C3=C/c2ccccc2)cs1 | 47% |
| Cc1ccc(-c2csc(N)n2)cc1 | 112% |
| O=C1C(=O)c2c(nc3ccc(Br)cn23)-c2ccccc21 | -58.2% (active) |
| COC(=O)/C=C1\S/C(=N\NC(=O)c2cc3ccc2/C=C\c2ccc(cc2)/C=C\3)N(Cc2ccccc2)C1=O | -5.46% (active) |
| CN(C)c1ccc(C2CC(c3ccccc3)=NN2/C=C2\SC(=O)NC2=O)cc1 (stereo not given) | 84.7% |
| CC(C)OP(=O)(O)c1ncc(-c2ccc(C(F)(F)F)cc2)c(NC2CCCCCC2)n1 | 44.4% |
| CNC(=O)c1cc(Oc2ccc3c(c2)sc2nc(-c4ccc(Cl)cc4)cn23)ccn1 | 88.4% |
| CC(C)NC(=O)OCc1c(COC(=O)NC(C)C)c(-c2ccc(Cl)c(Cl)c2)n2c1SCC2 | 7.43% (active) |
| COc1ccc(C(C)=O)cc1N1C(=O)C2C(C1=O)C1(c3ccccc3)C(=O)C2(c2ccccc2)C(c2ccc(C)cc2)=C1c1ccc(C)cc1 (stereo not given) | 17.1% |
| COc1ccc(/C=C2\N=C(Nc3ccccc3)N(NC(=O)c3ccccn3)C2=O)cc1 | 97.7% |
| O=C1CC(c2ccsc2)c2snc(-c3ccc(Cl)cc3)c2N1 (stereo not given) | 12.9% |
| CCCCCC(CCCCC)C(=O)O | 90.4% |
| COc1cc(/C=C/C(=O)N2CCN(C(=O)c3cc(OC)c(OC)c(OC)c3)CC2)ccc1OCCCN1C(=O)c2cccc3cccc(c23)C1=O | 56.7% |

| SMILES | growth |
| --- | --- |
| Ic1ccccc1I | 94.1% |
| CCOC(=O)n1cc(C2=C(c3ccc(OC)c(OC)c3)COC2=O)c2ccccc21 | -28.7% (active) |
| COc1ccc(NC(=O)c2sc3nc4c(cc3c2N)CCCC4)cc1 | -14.6% (active) |
| COc1cc2c(cc1NC(=O)C(Cl)Cl)-c1ccc(NC(=O)C(Cl)Cl)cc1C2 | -14.5% (active) |
| CC(=O)OC1CC2C(C)(C)CCC[C@]2(C)C2=C1C(O)=C(C(C)C)C(=O)C2=O (stereo not given in full) | 3.12% (active) |
| O=C1C=CN2C(=O)CC=CC2[C@@H]1O (stereo not given in full) | 98.1% |
| CN1CCN(CCCNC(=O)c2c3c(n4ccccc24)C(=O)c2ncccc2C3=O)CC1 | -25.4% (active) |
| CCCOC(=O)Nc1nc2ccc(SCC(C)C)cc2s1 | 15.9% |
| O=C(O)c1cn(C2CC2)c2cc(N3CCN(C(=O)/C=C/c4ccc(Cl)cc4)CC3)c(F)cc2c1=O | 60.4% |
| CC[C@H](C)[C@@H]1NC(=O)[C@H]([C@@H](C)O)NC(=O)C(Cc2ccccc2)NC(=O)[C@@H]2CCCN2C(=O)C(C(C)C)NC(=O)C(Cc2ccccc2)NC(=O)CNC(=O)[C@@H]2CCCN2C1=O (stereo not given in full) | 5.19% (active) |
| COC(=O)/C=C1/SC(N2N=C(c3cccs3)CC2c2ccc(F)cc2)=NC1=O (stereo not given) | -7.95% (active) |
| CCN1C(=O)N(CC)C2C1NC(=O)N2/N=C/C=C/c1ccccc1 (stereo not given) | 0.782% (active) |
| Cc1ccc(Nc2oc(-c3ccccc3)nc2[P+](c2ccccc2)(c2ccccc2)c2ccccc2)cc1 | -32.5% (active) |
| O=C(/C=C/c1ccccc1Cl)c1ccc(O)cc1 | 60.2% |
| CCCCCCSc1ncnc2nc[nH]c12 | 72.2% |
| COc1ccc(-c2cn[nH]c2-c2cc(OC)c3c(c2)OCCO3)cc1 | -33.2% (active) |
| O=C(NC[C@H](O)CO)c1ccncc1Nc1ccc(I)cc1F | 24.2% |
| NS(=O)(=O)c1ccccc1NC(=O)Nc1nc2ccccc2s1 | 102% |
| C=C1CC[C@@H]2[C@](C)(COC(C)=O)[C@H](OC(C)=O)CC[C@@]2(C)[C@@H]1CC(Nc1ccc(S(=O)(=O)Nc2nc(C)cc(C)n2)cc1)C1=CCOC1=O (stereo not given in full) | 21.7% |
| CCCCCN1C=C/C(=C\C(=O)N2CCCc3ccccc32)c2ccccc21 | 54.8% |
